Tau fluor cs = counter-screen for tau fibril formation inhibitors | tau K18 P301L Alexa594 fluorescence, heparin fibrillization | Potency, µM (series often up to 57.7 µM), for the others: top-dose activity change, negative = decrease | hit rate 0.93% among 280,000 | AID 1463; further: nearly all actives have a fitted effect of over 55% in size
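Human K18 P301L tau (15 uM unlabeled plus 0.24 uM Alexa 594-labeled, final) in 100 mM sodium acetate pH 7 was mixed with compound and 20 uM heparin and incubated 6 hr at 37 C.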
GoLoco inh red = blocks human Gai1 binding to RGS12 GoLoco peptide, red readout. Gai1:RGS12 GoLoco peptide FP, rhodamine, 10 min. Potency, µM (doses to about 61.6 µM), for inactives: at the top dose activity, negative = inhibition, most hits filed as inhibitors. hit rate 0.44% among 230,000. AID 880; active means well fitted inhibition curve with a large enough effect, not every such curve was filed as active; inactive means no such curve, though single readings can be large or run the other way; further: nearly all actives have a fitted effect of over 30% in size
TRb SRC2 PPI = TRbeta-SRC2 interaction inhibition; TRbeta-SRC2 peptide binding, fluorescence polarization; receptor liganded with 1 µM T3; hit rate 0.065% among 280,000; Potency, µM (top dose mostly 106 µM), without a hit: top-dose activity change, negative = inhibition, actives largely listed as inhibitors; P10828;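 further: plate controls were bound peptide for no effect and peptide without receptor for full effect; nearly all actives have a fitted effect of over 50% in size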
Target sequence (P10828 whole entry, looked up): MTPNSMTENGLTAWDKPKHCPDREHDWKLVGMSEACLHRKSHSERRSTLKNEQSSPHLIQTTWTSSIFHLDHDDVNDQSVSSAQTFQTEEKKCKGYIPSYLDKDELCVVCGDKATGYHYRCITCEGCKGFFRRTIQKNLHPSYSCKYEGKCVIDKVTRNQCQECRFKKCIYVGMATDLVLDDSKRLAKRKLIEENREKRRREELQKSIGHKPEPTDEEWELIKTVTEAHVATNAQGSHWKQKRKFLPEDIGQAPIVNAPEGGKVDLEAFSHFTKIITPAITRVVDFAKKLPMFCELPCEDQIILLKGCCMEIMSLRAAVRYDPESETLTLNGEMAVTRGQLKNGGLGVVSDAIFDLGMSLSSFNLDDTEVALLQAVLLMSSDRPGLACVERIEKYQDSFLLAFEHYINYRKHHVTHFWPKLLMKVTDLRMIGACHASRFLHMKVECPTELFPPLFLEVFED
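Compounds were added to 0.6 uM TRb ligand-binding domain and 20 nM Texas Red-labeled SRC2 peptide in Tris buffer containing 1 uM T3, incubated 5 hr at ambient temperature, then read by fluorescence polarization.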
TR SRC2 fluor cs = counter-screen for TRb-SRC2 inhibitors: fluorescence interference | Potency, µM (titrated, usually from 106 µM), for the others: at the highest dose fluorescence change, negative = quenching | hit rate 0.29% among 280,000 | TRb/SRC2 Texas Red total fluorescence interference; active means well fitted curve in either direction with a large enough effect; inconclusive means small, poorly fitted or top-dose-only effect
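Human TRβ ligand-binding domain (0.6 uM) and Texas Red SRC2 peptide (20 nM) in Tris buffer with 1 uM T3 and 5% DMSO were incubated with pinned compound for 5 hr at ambient temperature. Total fluorescence was computed as S + 2P (555/632 nm).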
Tau fibril FP = inhibitors of human tau fibril formation. Potency, µM (highest dose often 57.7 µM), for the others: at the top dose activity, negative = inhibition, usual class: inhibitors. K18 P301L tau heparin fibrillization, Alexa594 FP, 6 h. AID 1468. hit rate 0.39% among 280,000; further: nearly all actives have a fitted effect of over 55% in size
Target sequence (P10636 561-689 P618L limits assumed): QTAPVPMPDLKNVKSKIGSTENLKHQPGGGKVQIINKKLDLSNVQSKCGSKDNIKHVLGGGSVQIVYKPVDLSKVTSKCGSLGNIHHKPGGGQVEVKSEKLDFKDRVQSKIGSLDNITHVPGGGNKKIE
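FP of Alexa 594-tau after heparin (20 uM) induction. Substrate: human K18 P301L, 15 uM unlabeled, 0.24 uM labeled. Buffer 100 mM sodium acetate pH 7. 6 hr, 37 C.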
Tau fibril ThT = tau fibrillization inhibition (ThT binding); recombinant tau K18 P301L (four-repeat tau fragment), heparin-induced fibrillization, ThT fluorescence; Potency, µM (series often up to 57.4 µM), for the others: at the highest dose activity, negative = inhibition, actives largely listed as inhibitors; hit rate 2.1% among 270,000; AID 1460; P10636; further: nearly all actives have a fitted effect of over 55% in size
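K18 P301L tau (15 uM + 0.24 uM Alexa 594-tagged), heparin 20 uM, NaOAc pH 7, 6 h 37 C; ThT 30 uM, 1 h RT, ex 450/em 510 nm.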
* = called active by the depositor; ? = inconclusive; . = no result given; [ ] = another dose, or the depositor's remark. Compounds with a hit are over-represented: about 3.2% of the library has one in this group of screens. Unless noted, the call rests on the fitted dose curve; in most records, active means well fitted curve in the direction sought with a large enough effect; inconclusive means small, poorly fitted or top-dose-only effect, or another doubt; inactive means no such curve, though single readings can be large; an effect the other way counts as inactive or inconclusive. Unless noted, on the % scale 0 is the no-effect control and ±100 the full control effect; potency means the concentration at half of the fitted maximal effect.

SMILES | Tau fluor cs | GoLoco inh red | TRb SRC2 PPI | TR SRC2 fluor cs | Tau fibril FP | Tau fibril ThT
O=[N+]([O-])c1cc(S(=O)(=O)N2CCCC2)ccc1N/N=C/c1cccs1 | -20% | 12% | 9% | 2% | 5% | -15%
O=C(Nc1cccc(C(F)(F)F)c1)Nc1cccs1 | 11µM*[quencher] | . | 5% | -15% | ? | ?
COc1ccc2[nH]cc(CCNC(=O)Nc3cccc(F)c3)c2c1 | 25µM*[quencher] | . | 3% | -4% | ? | ?
COc1ccccc1-c1cncnc1NCCNC(C)=O | . | 2% | . | . | . | .
CN(C)/N=C/C=C1\CCC/C(=C\c2ccc(F)c(F)c2)C1=O | -11% | 31% | 0% | -2% | 1% | 2%
Cc1ccccc1C(=O)Nc1cccc(NC(=O)c2ccc(C(C)(C)C)cc2)c1 | -6% | . | -24%[53 µM] | 0.16µM*[quencher] | -20% | 2%
Nc1ccc(-c2ccc(N)c(O)c2)cc1O | . | 43% | 7% | -23% | . | .
CCCCN(CC)C(=O)c1cc2c(=O)n3cccc(C)c3nc2n1C | -7% | . | 0% | 2% | 4% | -13%
Cc1cc(NC(=O)N2CC=C(c3c[nH]c4ccccc34)CC2)ccc1Br | 13µM*[quencher] | . | -5% | -2% | -10% | 7.9µM*
Cc1ccc2c(c1)NC(=O)c1cccnc1N2 | -22% | 10% | 0% | -1% | 9% | ?
Cc1ccc2c(c1)C(=O)OC2=O | . | . | 13%[201 µM] | 2%[201 µM] | . | .
Cc1noc(NS(=O)(=O)c2ccc(N/C=C\C(=O)c3ccc(Br)cc3)cc2)c1C | -25% | 11% | 3% | -8% | -2% | 13µM*
CCOC(=O)c1cccc(NC(=O)N2CCC(CN3CCc4ccccc4C3)CC2)c1 | -6% | . | 3% | -7% | 1% | -5%
O=C(CCNc1ccccc1)c1cccc([N+](=O)[O-])c1 | -7% | . | -7% | -2% | -4% | -11%
COc1ccccc1C(=O)Nc1nc(-c2ccc3c(c2)OCCO3)cs1 | ? | -1% | 6% | -2% | -27% | -18%
CN1/C(=C/C2CC(=O)N(c3ccc([N+](=O)[O-])cc3)C2=O)C(C)(C)c2ccccc21 (stereo not drawn) | ? | 28% | 1% | -2% | -1% | 14µM*
COC(=O)C1=C(C(=O)OC)[C@@H]2N(C)c3ccccc3[C@@]23C[C@@H](C(=O)OC)N(S(=O)(=O)c2ccc([N+](=O)[O-])cc2)C3=N1 | -22%[11.6 µM] | 3%[14.2 µM] | 6%[11.2 µM] | -4%[11.2 µM] | 10%[11.6 µM] | -11%[11.5 µM]
Cc1ccc(Cn2cc(/C=N/Nc3ccc([N+](=O)[O-])cn3)c3ccccc32)cc1 | 11µM*[quencher] | 44% | 1% | -3% | 12% | 10µM*
CCOC(=O)N1CCN(C(=O)c2c(N)no[n+]2[O-])CC1 | -11% | -10% | -7% | -2% | ? | 25µM*
COc1ccc(C2=CC(=O)C=CC2=O)cc1 | ? | 3.5µM* | 0% | -2% | 35µM* | 14µM*
CCOc1ccc2c(c1)c(N=Nc1cccc(C(=O)O)c1)c(O)n2C | 3% | 13% | 6% | -1% | 5% | 7%
Cc1cc(C(=O)O)ccc1-n1c(C)cc(C=C2C(=O)c3ccccc3C2=O)c1C | -18% | 14% | 8% | -8% | -8% | 14µM*
COc1ccccc1-c1ccc2ncnc(NCc3cnc(C)cn3)c2c1 | . | 12% | . | . | . | .
Cc1cccc(-c2nc(SCCCOc3ccccc3Cl)n3[nH]c(=O)cc3n2)c1 | -13% | . | -2% | -1% | ? | ?
O=C(O)C(S)[C@@H](S)C(=O)O (stereo partly drawn) | -29% | 2% | 4% | -13% | 11µM* | 7.9µM*
SMILES | Tau fluor cs | GoLoco inh red | TRb SRC2 PPI | TR SRC2 fluor cs | Tau fibril FP | Tau fibril ThT
O=C(O)c1cc(N=Cc2ccccc2O)cc(C(=O)O)c1 | . | 6%[14.2 µM] | . | . | . | .
O=c1c(N2CCN(c3ccc(F)cc3)CC2)csc2ccc(F)cc12 | ? | . | 7% | 1% | ? | 5µM*
Cc1cc(C(=O)N/N=C/c2cc(Cl)cc([N+](=O)[O-])c2O)c2ccccc2n1 | ? | 15% | 9% | 2% | 14% | 7.1µM*
Cc1cccc(N2CCN(c3ccc(NC(=O)/C=C(/C(=O)O)c4ccccc4)cc3)CC2)c1 | ? | -14% | -10% | 9% | ? | 8.9µM*
CC(=O)Nc1sc(N/N=C\c2ccc(O)cc2)nc1-c1cccs1 | ? | 3% | 2% | 0% | -9% | 14µM*
Cc1ccccc1OCC(=O)NCC(=O)N/N=C/c1cccc([N+](=O)[O-])c1 | -2% | 2% | -1% | -3% | 2% | -12%
Cc1ccc(C)c(NC(=O)N2CC=C(c3c[nH]c4ccccc34)CC2)c1 | 25µM*[quencher] | . | -8% | -1% | 7% | ?
COC(=O)N/N=C\c1cccc(OC(=O)c2cccs2)c1 | -16% | 0% | -6% | -1% | -13% | -13%
COc1ccc2c(c1)C(=O)[C@H](OC(=O)NCCOc1ccccc1)[C@@H](c1ccc(OC)c(Br)c1)O2 | -20% | 2% | 11% | -2% | -3% | -10%
Cc1nc2ccccc2n2c(O)c(CC(=O)O)cc12 | -11% | 13µM* | ? | 26% | 1% | -15%
O=C(/C=C/c1ccc2c(c1)OCO2)c1ccccn1 | -29% | 10% | 1% | 2% | -9% | 14µM*
COC(=O)c1sc(NC(=O)c2cc(-c3ccccc3)nc3ccccc23)c(C#N)c1C | ? | -1% | 7% | 1% | ? | 28µM*
O=C1OC2(c3cc(Br)c(O)c(Br)c3Oc3c2cc(Br)c(O)c3Br)c2c(Cl)c(Cl)c(Cl)c(Cl)c21 | . | 0.79µM* | 2.5µM* | ? | . | .
Cc1ccccc1N=C1NC(=O)/C(=C/c2cccn2C)S1 | -29% | 110% | 7% | 2% | -3% | ?
CNc1ccccc(-c2ccc3cc4c(cc3n2)OCO4)c1=O | ? | -2% | -3% | -5% | -14% | 5µM*
O=C1/C(=C/c2ccc(F)cc2)CCC1C1CCCC1 (stereo not drawn) | -5% | -2% | -11% | -6% | -2% | -10%
Cc1ccc(C(=O)Nc2cccc([N+](=O)[O-])c2)cc1S(=O)(=O)Nc1ccc(C(=O)O)cc1 | -18% | 5% | 3% | -2% | -1% | -16%
C/C=C(\C)C(=O)NCCN1C2=NC[C@@H](Cc3ccccc3)N2C[C@H]1Cc1ccc(O)cc1 | 2% | 5% | -4% | 1% | 11% | -2%
Cc1oc2ncnc(N3CCCCC3)c2c1C(=O)N1CCN(c2cccc(C(F)(F)F)c2)CC1 | -19% | . | 5% | -6% | -9% | -12%
O=C(Nc1ccccc1)Nc1sccc1-c1nc2ccccc2s1 | ? | 37% | 6% | 7% | ? | ?
O=C(CSc1nc2ncc(Br)cc2[nH]1)c1ccc([N+](=O)[O-])cc1 | ? | 6% | 2% | 7% | ? | 28µM*
